From PubChem BioAssay AID463173 (ICCB-Longwood Screening Facility, Harvard Medical School, 2010)
Out of some 52,000 compounds screened, about 1,700 (3.3%) were called active. The sample holds actives, similar compounds and a random draw of the others, so the mix is not that of the screen. No stated cut-off is given here; in the data, active means survival mostly below about 52% (no sharp cut-off); inactive means mostly above about 56%.

Test system: Wild type
Experiment: S. aureus survival, RN4220 and DeltatarO strains – OD600, teichoic acid synthesis inhibitors, primary screen (AID 463173)
Settings: S. aureus RN4220 wild type/DeltatarO growth, OD600, 18 h, stronger effect = lower value, screened at 18.75 µg/mL (by protocol)

| Structure (SMILES) | survival |
| --- | --- |
| COc1ccc(CC(=O)Nc2ccc(-c3nc4ccccc4s3)c(C)c2)cc1OC | 10% (active) |
| Cc1ccc(CNC(=O)c2ccc(Cn3c(SCc4ccc(F)cc4)nc4cccnc43)cc2)o1 | 84% (inactive) |
| COC(=O)CNC(c1ccccc1)c1cc(Br)ccc1NC(=O)c1ccccc1 (centres undefined) | 62% (inactive) |
| CCCCN1C(=O)C(O)(CC(=O)c2ccc(C(C)(C)C)cc2)c2ccccc21 (centres undefined) | 3% (active) |
| O=C(/C=C/c1cn(CC(O)CN2CCc3ccccc32)c2ccccc12)c1ccc(Br)cc1 (centres undefined) | 70% (inactive) |
| COc1ccc(CCNC(=O)c2cc(C)nc3c2c(C)nn3-c2ccccc2)cc1OC | 76% (inactive) |
| Cc1ccc2oc3c(c(=O)c2c1)C(c1ccccc1F)N(CCCN1CCOCC1)C3=O (centres undefined) | 71% (inactive) |
| Cc1ccccc1C(=O)Nc1cccc(C(=O)OCc2cc(=O)n3c(C)csc3n2)c1 | 76% (inactive) |
| COc1ccc(Br)cc1[C@@H]1Nc2ccc(C(=O)O)cc2[C@@H]2C=CC[C@@H]21 | 65% (inactive) |
| COc1ccc(-c2ccc(-c3noc(-c4cc(OC)cc(OC)c4)n3)c(OC)n2)cc1 | 49% (inactive) |
| O=C(/C=C\c1ccco1)Oc1cccc2cccnc12 | 1% (active) |
| COc1ccc(CNC(=O)c2ccc(CS(=O)Cc3ccccc3Cl)o2)cc1 (centres undefined) | 95% (inactive) |
| COc1ccc(OCCCn2c(C3CC(=O)N(c4ccc(F)cc4)C3)nc3ccccc32)cc1 (centres undefined) | 85% (inactive) |
| CCOC(=O)c1c(Oc2ccc(C(C)=O)cc2)nnc(-c2ccccc2)c1-c1ccccc1 | 92% (inactive) |
| CCCCN(CCCNC(=O)CN1N=C(c2ccccc2)CCC1=O)c1ccccc1 | 72% (inactive) |
| CCCNC(=O)c1cc2n(n1)CCCN(Cc1ccc(C)cc1)C2=O | 129% (inactive) |
| CCC(C(=O)NCc1cc(OC)ccc1OC)n1nc(C)c2sc3ccccc3c2c1=O (centres undefined) | 87% (inactive) |
| COc1ccc(CNC(=O)c2cc3c(=O)n(Cc4cccs4)ccc3nc2C)cc1 | 10% (active) |
| COc1ccccc1CNC(=O)CCC1N=C2c3ccccc3N=C(SCC(=O)NCCc3ccccc3)N2C1=O (centres undefined) | 129% (inactive) |
| CCOc1ccc(-n2c(SCC(=O)Nc3cc(C)on3)nc3c([nH]c4ccccc43)c2=O)cc1 | 69% (inactive) |
| Cc1nn(CC(=O)NCc2cccc(F)c2)c(=O)c2c(C)n(-c3ccc(Cl)cc3)nc12 | 75% (inactive) |
| N#Cc1ccccc1NC(=O)Cn1cnc2onc(-c3cccc(F)c3)c2c1=O | 105% (inactive) |
| Cc1ccc(C(=O)Nc2ccccc2C(=O)OCc2cc(=O)n3nc(C4CC4)sc3n2)cc1 | 87% (inactive) |
| CCOC(=O)c1c(NC(=O)c2ccc(C)cc2)sc2c1CCCCC2 | -1% (active) |
| CCOC(=O)N1c2ccccc2Sc2ccccc21 | 95% (inactive) |

| Structure (SMILES) | survival |
| --- | --- |
| Cc1cn2c(=O)cc(COC(=O)c3ccc(NC(=O)C(C)Oc4ccccc4)cc3)nc2s1 (centres undefined) | 0% (active) |
| CCc1ccc(N(CC(=O)NCC2CCCO2)S(C)(=O)=O)cc1 (centres undefined) | 112% (inactive) |
| Cc1cccc(CNC(=O)Cn2ccc3cc(S(=O)(=O)N4CCCC4)ccc32)c1 | 69% (inactive) |
| COC(=O)c1sccc1S(=O)(=O)N(CC(=O)NCc1ccc(F)cc1)c1ccc(C)c(C)c1 | 76% (inactive) |
| CC1=C(C(=O)Nc2ccccc2)C(c2ccc(O)cc2)n2nc(-c3ccc(Cl)cc3)nc2N1 (centres undefined) | 82% (inactive) |
| COc1cc(OC)c(NC(=O)c2cnn(-c3cccc(Cl)c3C)c2C2CCN(C(=O)OC(C)(C)C)CC2)cc1Cl | 53% (inactive) |
| O=C(Nc1ccccc1C(F)(F)F)C1CCN(S(=O)(=O)c2ccccc2)CC1 | 72% (inactive) |
| Cc1ccc(NC(=O)c2cc(C)nc3c2c(C)nn3-c2cccc(Cl)c2C)c(C)c1 | -6% (active) |
| CS(=O)(=O)CC[C@@H](C(=O)NCCc1ccccc1)N1Cc2ccccc2C1=O | 90% (inactive) |
| COc1ccc(S(=O)(=O)N(CC(=O)Nc2ccccc2Br)Cc2ccccc2)cc1 | 77% (inactive) |
| CCN1CCN(c2ncc3c(n2)CCN(Cc2cc(Br)cs2)C3)CC1 | 1% (active) |
| COCCCNC(=O)c1ccc2nc(CCc3ccccc3)oc2c1 | 88% (inactive) |
| O=C(NCCC1=CCCCC1)c1ccc2c(c1)N(Cc1ccc(Cl)cc1)C(=O)c1ccccc1S2(=O)=O | 104% (inactive) |
| COc1ccc(CNC(=O)CCCn2ccc3cc(S(=O)(=O)N4CCCC4)ccc32)cc1 | 75% (inactive) |
| Cc1ccc2nc(COc3ccccc3NC(=O)c3ccc(F)cc3)cc(=O)n2c1 | -3% (active) |
| COc1cc(NS(=O)(=O)c2ccc3[nH]c4c(c3c2)CCCCCC4)cc(OC)c1 | 57% (inactive) |
| CCOc1ccccc1CNC(=O)CCn1ccc2cc(S(=O)(=O)N3CCC(C)CC3)ccc21 | 69% (inactive) |
| CCOC(=O)c1c(C)oc2nc(C)nc(N3CCN(c4ccc(OC)cc4)CC3)c12 | 68% (inactive) |
| Cc1ccc(C(=O)Nc2ccc(C(=O)O)cc2)cc1S(=O)(=O)Nc1ccccc1 | 73% (inactive) |
| CCCN(C(=O)CCc1nc(-c2ccc(OC)cc2)no1)c1ccccc1F | 0% (active) |
| O=C(CSc1ncc2c(n1)-c1ccc(Cl)cc1N(Cc1ccccc1)S2(=O)=O)Nc1ccc(F)c(F)c1 | 129% (inactive) |
| Cc1ccc(-c2nc3ccccn3c2Nc2c(C)cccc2C)o1 | -20% (active) |
| Cc1c(C(=O)N2CCC(C)CC2)c(S(=O)(=O)NCc2ccc(Cl)cc2)c(C)n1C | 133% (inactive) |
| CCOc1ccc(NC(=O)/C=C\C(=O)N(c2ccc(C(C)C)cc2)C(C(=O)NCc2ccco2)c2ccc(F)cc2)cc1 (centres undefined) | 51% (inactive) |
| Cc1cc(OCCCn2c(CCNC(=O)C3CCCCC3)nc3ccccc32)ccc1Cl | 0% (active) |

| Structure (SMILES) | survival |
| --- | --- |
| Cc1cc(C)cc(NC(=O)C2CCN(S(=O)(=O)c3cn(C)cn3)CC2)c1 | 73% (inactive) |
| CSc1cccc(-n2nnc(-c3nsc(NC(=O)c4cccs4)n3)c2C)c1 | 80% (inactive) |
| Cc1ccccc1NC(=O)CSc1nc(-c2ccc(F)cc2)nc2c1Cc1ccccc1O2 | 77% (inactive) |
| COc1ccccc1N1CCN(c2ncnc3c2nnn3C)CC1 | 129% (inactive) |
| O=C(Cn1c(=O)nc(-c2ccccc2)c2ccccc21)NCc1ccc(F)cc1 | 68% (inactive) |
| COc1ccc(C(=O)N(Cc2ccc(N(C)C)cc2)Cc2ccco2)cc1Cl | 81% (inactive) |
| CN(C(=O)CSc1nc(C2CCCC2)nc2c1c(=O)n(C)c(=O)n2C)c1ccccc1 | 128% (inactive) |
| O=C(CSc1n[nH]c(-c2ccccc2Cl)n1)NCc1ccc(F)cc1 | -6% (active) |
| CCOC(=O)c1cnc2c(ccc3ccccc32)c1Nc1ccc(OC)cc1OC | 6% (active) |
| Cc1ccc(C2=NN(CC(=O)NCCN(CC(C)C)CC(C)C)C(=O)CC2)cc1 | 129% (inactive) |
| Cc1[nH]c2ccccc2c1C1(O)C(=O)N(Cc2ccccc2)c2ccc(Cl)cc21 (centres undefined) | 28% (inactive) |
| Cc1cccc(C)c1-n1ncc(C(=O)NCCN2CCOCC2)c1C1CCN(C(=O)OC(C)(C)C)CC1 | 75% (inactive) |
| Cc1cc(Cl)ccc1NC(=O)CCn1nc(C)c2c(C)n(-c3ccccc3)nc2c1=O | 68% (inactive) |
| Cc1ccc(NC(=O)CCC(=O)N2Cc3ccccc3Oc3ncccc32)cc1F | 82% (inactive) |
| CCOc1ccccc1CNC(=O)c1ccc2c(c1)N(Cc1ccc(C)cc1)CCS2 | 79% (inactive) |
| CCOc1ccc(NC(=O)N2CCC(CN3CCCCCC3)CC2)cc1 | 111% (inactive) |
| COc1ccc(-c2nnn(CC(=O)N(CC3CCCO3)C(C(=O)NC3CCCCC3)c3cccs3)n2)cc1 (centres undefined) | 103% (inactive) |
| CCOC(=O)c1c(S(=O)(=O)NCC(=O)Nc2cccc(SC)c2)c(C)n(C)c1C | 70% (inactive) |
| Cc1cccc(NC(=O)Cn2c(=O)oc3cc(S(=O)(=O)NCc4ccccc4)ccc32)c1 | 92% (inactive) |
| O=C(c1cccn1-c1nnc(N2CCCCC2)s1)N1CCN(c2ccccc2)CC1 | -3% (active) |
| CC(C)c1ccc(NC(=O)c2ccc(CN3CC(=O)N4CCCCC4C3=O)cc2)cc1 (centres undefined) | 90% (inactive) |
| CC(C)C(=O)Nc1ccccc1C(=O)OCc1cc(=O)n2nc(C3CC3)sc2n1 | 100% (inactive) |
| COc1ccc(-n2cc(-c3ccccc3)nc2SCC(=O)Nc2ccccc2)cc1Cl | 71% (inactive) |
| CCOC(=O)c1cc2oc(C)cc2n1CC(=O)NC1CC1 | 94% (inactive) |
| COc1ccc(OC)c(NC(=O)CCCOc2cc(=O)n(C)c3ccccc23)c1 | 64% (inactive) |

| Structure (SMILES) | survival |
| --- | --- |
| COc1ccc(-c2nc3cc(N=Cc4ccccc4O)ccc3o2)cc1 | 111% (inactive) |
| CN(C)C(=O)C1Cc2ccccc2CN1S(=O)(=O)c1ccc(F)cc1 (centres undefined) | 105% (inactive) |
| COCCNC(=O)CCN1C(=O)c2cccnc2Oc2ccc(C)cc21 | 70% (inactive) |
| CCOC(=O)c1cnc2c(ccc3ccccc32)c1Nc1ccc(C(C)=O)cc1 | 0% (active) |
| COc1cc(CNCCSc2nnnn2C)ccc1OCc1ccc(Cl)cc1Cl | 0% (active) |
| COc1ccc(C(=O)c2oc3ccccc3c2NC(=O)c2cc(=O)c3ccc(C)cc3o2)cc1Cl | 87% (inactive) |
| CSc1ccc(CCNC(=O)CCc2c(C)nc3ncnn3c2C)cc1 | 71% (inactive) |
| CCOc1ccc(-n2c(-c3ccc(Br)cc3)cc3c2CC(C)(C)CC3=O)cc1 | 8% (active) |
| Cc1ccc(OCC(=O)Nc2ccc(OCc3cc(=O)n4cccc(C)c4n3)cc2)cc1C | -6% (active) |
| Cc1cc(S(=O)(=O)Nc2ccc(O)c(Sc3nc4ccccc4s3)c2)ccc1Cl | -2% (active) |
| Cc1ccc(C)c(N2CCN(C(=O)c3cc(S(=O)(=O)N4CCCCCC4)cn3C)CC2)c1 | 77% (inactive) |
| CCOc1ccc2nc(NCCCNC(=O)C3CCCO3)c(C#N)cc2c1 (centres undefined) | 105% (inactive) |
| COc1ccc(-n2cc(C(=O)Oc3cc(C)cc(C)c3)c3ccccc3c2=O)cc1 | 153% (inactive) |
| O=C(Nc1ccc2c(c1)N(C1CCCC1)C(=O)c1ccccc1S2)c1ccc(F)cc1 | 87% (inactive) |
| CCC(C(=O)OC(C)C)n1cnc2sc3c(c2c1=O)CCC(C)C3 (centres undefined) | 71% (inactive) |
| CCc1ccc(CNc2nc3nc(C)c(Cc4ccccc4)c(=O)n3[nH]2)cc1 | 93% (inactive) |
| CCOc1ccc(NC(=O)CSc2ncc3c(n2)-c2ccccc2N(Cc2ccccc2C)S3(=O)=O)cc1 | 63% (inactive) |
| CN1CCN(C(c2ccccc2Cl)c2sc3nc(-c4ccco4)nn3c2O)CC1 (centres undefined) | 129% (inactive) |
| CCc1ccc(C2C(C(=O)Nc3ccccc3)=C(C)Nc3c(C(=O)Nc4ccc(C)cc4)cnn32)cc1 (centres undefined) | -1% (active) |
| COc1ccc(C2=C(Nc3ccc(Br)c(C)c3)c3ccccc3C2=O)cc1 | 20% (active) |
| O=C(NC1CCCC1)c1ccc2c(=O)n(Cc3ccccc3)c(SCc3ccccc3F)nc2c1 | -3% (active) |
| COc1ccc(C(=O)N2c3ccc(C)cc3C(C)(c3ccccc3)CC2(C)C)cc1 (centres undefined) | 45% (inactive) |
| CCCSc1nc2c([nH]c3ccccc32)c(=O)n1C | 87% (inactive) |
| CCCN(CCC)CCNC(=O)c1cc2c(-c3ccc(Cl)cc3)nn(C)c2s1 | 81% (inactive) |
